Experimental data from PubChem BioAssay (NCI).
This is part of a sample that, as a whole, favours compounds with a hit. Of some 83,000 tested, about 20% had one in any assay.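 Assay: single dose, 48 h. Readout: percent growth (0 = no net growth; negative = cell death). Active: <10.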 Calls of active or inactive are those of the source.

What was measured:
Experiment in all cases: NCI-60 one-dose screen, 48 h (100 = growth as untreated, 0 = no growth, -100 = all killed)
Settings in all cases: 10 µM
[1] = test system: DU-145 prostate
[2] = test system: K-562 leukemia
[3] = test system: MALME-3M melanoma
[4] = test system: MDA-MB-231 breast
[5] = test system: SF-268 CNS
[6] = test system: SF-295 CNS
[7] = test system: SF-539 CNS
[8] = test system: UACC-257 melanoma
[9] = test system: M14 melanoma
[10] = test system: HCT-15 colon
[11] = test system: HT29 colon
[12] = test system: SNB-75 CNS
[13] = test system: SNB-19 CNS
[14] = test system: U251 CNS
[15] = test system: PC-3 prostate
[16] = test system: SK-MEL-5 melanoma
[17] = test system: UACC-62 melanoma
[18] = test system: LOX IMVI melanoma
[19] = test system: SK-MEL-28 melanoma

Measured: growth

N#C/C(=C\c1ccc(N(c2ccccc2)c2ccccc2)cc1)C(N)=O
active: [8] -55.9% | [17] -47.3%
inactive: [1] 84.8% | [2] 35.4% | [3] 110% | [4] 89.3% | [5] 102% | [6] 23.5% | [7] 97% | [9] 90.7% | [10] 65.1% | [11] 30.5% | [12] 95.4% | [13] 77% | [14] 32.5% | [15] 61% | [16] 31.2% | [18] 79% | [19] 104%

COc1nccnc1NS(=O)(=O)c1ccc(NC2=C(Cl)C(=O)c3nc(C)ccc3C2=O)cc1
inactive: [1] 107% | [2] 96.3% | [3] 100% | [4] 91.1% | [5] 92.9% | [6] 97.5% | [7] 94% | [8] 101% | [9] 112% | [10] 93.7% | [11] 120% | [12] 111% | [13] 97.9% | [14] 96.9% | [15] 80.2% | [16] 100% | [17] 101% | [18] 71.7% | [19] 121%

CCOc1ccc(/C=N/NC(=O)Cn2nc(Cc3ccc([N+](=O)[O-])cc3)c3onc(C)c3c2=O)cc1
inactive: [2] 62.5% | [8] 70.3% | [9] 50.9% | [10] 33.7% | [11] 34.6% | [15] 23.1% | [16] 27.7% | [17] 49.9% | [19] 49.7%
active: [1] -15.2% | [3] -2.13% | [4] -19.9% | [5] -8.68% | [6] 1.32% | [7] -64.5% | [12] 6.05% | [13] -6.58% | [14] -66% | [18] -63.5%

COc1cc2c3c(n(CCCNCCO)c(=O)c2cc1OC)-c1nc2c(cc1C3=O)OCO2
active: [1] 6.05% | [4] 1.28% | [6] -8.95% | [7] -57.1% | [11] 5.98% | [17] 1.57% | [18] -90.8%
inactive: [2] 10.7% | [3] 46.7% | [5] 19.1% | [8] 80.2% | [9] 23.7% | [10] 48.5% | [12] 18.8% | [13] 13.7% | [14] 12.4% | [15] 27.1% | [16] 30.4% | [19] 72.2%

O=C1CCC(N2Cc3cc(CC(=O)Nc4ccc(N5CCCCC5)cc4)ccc3C2=O)C(=O)N1 (stereo not drawn)
active: [3] -25.4% | [4] 7.12% | [10] 7.29%
inactive: [1] 94.5% | [2] 77.3% | [5] 61.9% | [6] 57.4% | [7] 65.6% | [8] 102% | [9] 39.4% | [11] 77.4% | [12] 55.7% | [13] 49.2% | [14] 88.6% | [15] 26.7% | [16] 38.8% | [17] 78.1% | [18] 105% | [19] 76.4%

O=[N+]([O-])c1ccc(-c2nc(-c3ccccc3)c(-c3ccccc3)n2-c2ccc(S(=O)(=O)Nc3ncccn3)cc2)cc1
active: [6] 9.39%
inactive: [1] 64.4% | [2] 47.1% | [3] 87.2% | [4] 43.2% | [5] 31.7% | [7] 53.9% | [8] 63.9% | [9] 40.6% | [10] 23.8% | [11] 41.4% | [12] 44.1% | [13] 27.3% | [14] 35.8% | [15] 29.7% | [16] 28.4% | [17] 42% | [18] 28% | [19] 36.2%

Cc1cc(C)nc(/N=C(\N)Nc2ccc(S(=O)(=O)Nc3nc(C)cc(C)n3)cc2)n1
inactive: [1] 116% | [2] 102% | [3] 110% | [4] 105% | [5] 106% | [6] 98% | [7] 102% | [8] 108% | [9] 111% | [10] 104% | [11] 116% | [12] 78% | [13] 102% | [14] 106% | [15] 105% | [16] 102% | [17] 100% | [18] 98.6% | [19] 106%

Cc1ccc(-c2cc(C(=O)N=Nc3c(O)[nH]c4ccccc34)c3ccccc3n2)cc1
inactive: [2] 13.8% | [3] 36.5% | [5] 36.4% | [6] 94.3% | [8] 81% | [9] 70.5% | [11] 37.9% | [12] 85.7% | [13] 58% | [14] 27.2% | [15] 48.5% | [16] 36.9% | [17] 61.6% | [19] 59.4%
active: [1] 3.29% | [4] 2.78% | [7] -66.2% | [10] 7.91% | [18] -40.4%

COC(=O)c1c(C(=O)OC)c2n(c1C)[C@@H]([C@@H](C)[C@H]1CC[C@H]3[C@@H]4CCC5=CC(=O)CC[C@]5(C)[C@H]4CC[C@]13C)SC2
inactive: [1] 57.8% | [2] 15.7% | [3] 62.5% | [4] 56.7% | [5] 56.4% | [6] 24.7% | [7] 59% | [8] 19.5% | [9] 25.2% | [10] 22.2% | [11] 32.9% | [12] 51.1% | [13] 54.2% | [14] 38.9% | [17] 40.6% | [18] 28.4% | [19] 43.1%
active: [15] 8.05% | [16] -87%

COc1ccc2[nH]c(=O)c(CSc3ccc(Nc4nccc(-c5ccc(Cl)cc5)n4)cc3)cc2c1
inactive: [1] 111% | [2] 81.9% | [3] 113% | [4] 90.1% | [5] 99.9% | [6] 102% | [8] 120% | [9] 109% | [10] 97% | [11] 104% | [12] 110% | [13] 71.6% | [14] 94.2% | [15] 83.2% | [16] 98.4% | [17] 105% | [18] 89% | [19] 109%
active: [7] -41%

CC(C)(C)c1ccc(NCc2cn(-c3ccc(C(=O)O)cc3)nc2-c2ccc(C#N)cc2)cc1
inactive: [1] 36.1% | [2] 14.8% | [3] 42.9% | [4] 41.9% | [5] 33.9% | [6] 19.2% | [7] 14.3% | [8] 45.5% | [9] 30.1% | [12] 59.1% | [13] 24.6% | [14] 22.8% | [15] 20.6% | [18] 23.5% | [19] 28.1%
active: [10] -54.6% | [11] 3.73% | [16] 7.94% | [17] 8.63%

CCCn1c(=O)c2[nH]c(-c3ccc(OCc4nc5ccc(C(F)(F)F)cc5[nH]4)cc3)nc2n(CCC)c1=O
active: [7] 1.94% | [17] 6.48%
inactive: [1] 58.3% | [2] 34.9% | [3] 14.2% | [4] 11.1% | [5] 57.2% | [6] 38.8% | [8] 65.5% | [9] 59.5% | [10] 23.1% | [11] 62% | [12] 84.6% | [13] 71.5% | [14] 37.6% | [15] 33.2% | [16] 37.1% | [18] 35.5% | [19] 58.4%

CSc1nc(-c2cccc(C)c2)c2cc(-c3ccccc3)n(C)c2n1
inactive: [1] 31.4% | [2] 12% | [3] 20.1% | [4] 33.1% | [5] 25.7% | [6] 17.3% | [7] 14.3% | [8] 40.5% | [9] 21% | [10] 15.3% | [13] 30.2% | [14] 17.4% | [15] 21.7% | [17] 11.1% | [18] 21.4% | [19] 34.7%
active: [11] 9.09% | [12] -2% | [16] -44.7%

COc1ccc(/C=N/N=C(\C)c2ccc3c(c2)Nc2ccccc2S3)cc1O
active: [16] -23.5%
inactive: [1] 62.7% | [2] 25.7% | [3] 55.1% | [4] 65.3% | [5] 57.2% | [6] 45.1% | [7] 67.2% | [8] 27.6% | [9] 49.3% | [10] 29.8% | [11] 85.3% | [12] 66% | [13] 63.7% | [14] 64.5% | [15] 45.4% | [17] 58.9% | [18] 21% | [19] 60.9%

CCCSc1nc(NC2CC2)c(C#N)c(-c2ccc(OC)cc2)n1
inactive: [1] 98.1% | [2] 92.4% | [3] 134% | [4] 85% | [5] 80.9% | [6] 78.7% | [7] 85.6% | [8] 107% | [9] 129% | [10] 95.4% | [11] 90.1% | [12] 103% | [13] 70.3% | [14] 87.4% | [15] 95.3% | [16] 98.2% | [17] 83.7% | [19] 118%

COc1ccc(-c2cc(-c3cc(C(=O)c4ccccc4)n4ccc(C)cc34)nc(N)c2C#N)cc1
active: [7] 7.52%
inactive: [1] 77.9% | [2] 88.3% | [3] 50.8% | [4] 34.4% | [5] 41.2% | [6] 45.2% | [8] 84.4% | [9] 79.8% | [10] 78% | [11] 75% | [12] 91.5% | [13] 45.1% | [14] 45.4% | [15] 63.5% | [16] 67.7% | [17] 64.6% | [18] 51.3% | [19] 87.6%
